Measurements: the supplement of paper PMC10849652
About 7,900 targets were measured; listed, in parts, are those with a hit and a random draw of the rest. About 0.6% of all pairs of compound and target were hits. A number with no mark means an inactive call.

Experiments:
Test in all cases: log2 fold change, soluble protein after heating vs DMSO (PISA); higher = thermal stabilisation; K562 cells, 10 uM, 30 min; active = over 0.2 and 3.5 SD of the protein, either way, in both replicates (recomputed)
[1] = compound: CN1CCN(CCOc2cc(OC3CCOCC3)c3c(Nc4c(Cl)ccc5c4OCO5)ncnc3c2)CC1 [saracatinib]
In short: (§1)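 K562 cells at 2×10^6 cells/mL were given 10 μM compound for 30 min. Aliquots then went through 3 min of heating across 48°C-58°C, were pooled, and were extracted in PBS with 0.5% NP-40 at 4°C, and the supernatant after 21,000xg for 90 min was quantified by TMTpro 16plex LC-MS/MS with channel sums equalised. Thermal stability relative to control samples, from duplicates, is given as log2 fold change.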

[2] = compound: CN1CCN(c2nc(C3=C(c4c[nH]c5ccccc45)C(=O)NC3=O)c3ccccc3n2)CC1 [sotrastaurin]
In short: as §1

[3] = compound: CN1CC[C@H](c2c(O)cc(O)c3c(=O)cc(-c4ccccc4Cl)oc23)[C@H](O)C1 [alvocidib]
In short: as §1

[4] = compound: CN1CCc2c(c3ccccc3n2Cc2ccc(C(=O)NO)cc2)C1 [Tubastatin A]
In short: as §1

[5] = compound: CNC(=O)C1=CC=CC=C1NC2=NC(=NC=C2Cl)NC3=C(C=C(C=C3)N4CCOCC4)OC
In short: as §1

[6] = compound: CNC(=O)c1ccc(Nc2ncc(C(F)(F)F)c(NCc3nccnc3N(C)S(C)(=O)=O)n2)cc1 [defactinib]
In short: as §1

[7] = compound: CNCc1ccc(-c2[nH]c3cc(F)cc4c3c2CCNC4=O)cc1 [rucaparib]
In short: as §1

[8] = compound: CNc1nc(-c2ccc3c(N)n[nH]c3c2)cc(N2C[C@@H](C(=O)NC3CCCCC3)CC[C@H]2C)n1
In short: as §1

[9] = compound: COC(=O)N[C@@H](C)CNc1nccc(-c2cn(C(C)C)nc2-c2cc(Cl)cc(NS(C)(=O)=O)c2F)n1 [encorafenib]
In short: as §1

[10] = compound: COC(=O)[C@H](CCSC)NC(=O)C1=C(C=C(C=C1)NC[C@H](CS)N)C2=CC=CC=C2
In short: as §1

Sequence of UniProt Q92947 (Q92947 whole entry, looked up): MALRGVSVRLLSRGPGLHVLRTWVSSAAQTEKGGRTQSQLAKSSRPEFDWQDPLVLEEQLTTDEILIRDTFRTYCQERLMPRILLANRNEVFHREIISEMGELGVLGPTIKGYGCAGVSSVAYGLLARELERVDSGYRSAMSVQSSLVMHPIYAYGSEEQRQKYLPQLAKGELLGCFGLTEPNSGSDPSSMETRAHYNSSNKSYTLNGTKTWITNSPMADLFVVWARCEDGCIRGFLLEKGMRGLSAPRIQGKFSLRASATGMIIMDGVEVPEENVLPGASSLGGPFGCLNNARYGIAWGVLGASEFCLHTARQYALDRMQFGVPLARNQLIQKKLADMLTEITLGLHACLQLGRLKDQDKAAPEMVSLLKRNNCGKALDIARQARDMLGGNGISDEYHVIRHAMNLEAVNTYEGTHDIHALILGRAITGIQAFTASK
Sequence of UniProt O15347 (O15347 whole entry, looked up): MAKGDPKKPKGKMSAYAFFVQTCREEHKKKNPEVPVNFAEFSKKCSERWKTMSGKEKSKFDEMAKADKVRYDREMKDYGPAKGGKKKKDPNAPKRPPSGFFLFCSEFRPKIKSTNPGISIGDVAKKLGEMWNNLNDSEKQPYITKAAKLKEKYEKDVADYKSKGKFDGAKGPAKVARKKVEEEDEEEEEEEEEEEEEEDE
Sequence of UniProt Q96JB3 (Q96JB3 whole entry, looked up): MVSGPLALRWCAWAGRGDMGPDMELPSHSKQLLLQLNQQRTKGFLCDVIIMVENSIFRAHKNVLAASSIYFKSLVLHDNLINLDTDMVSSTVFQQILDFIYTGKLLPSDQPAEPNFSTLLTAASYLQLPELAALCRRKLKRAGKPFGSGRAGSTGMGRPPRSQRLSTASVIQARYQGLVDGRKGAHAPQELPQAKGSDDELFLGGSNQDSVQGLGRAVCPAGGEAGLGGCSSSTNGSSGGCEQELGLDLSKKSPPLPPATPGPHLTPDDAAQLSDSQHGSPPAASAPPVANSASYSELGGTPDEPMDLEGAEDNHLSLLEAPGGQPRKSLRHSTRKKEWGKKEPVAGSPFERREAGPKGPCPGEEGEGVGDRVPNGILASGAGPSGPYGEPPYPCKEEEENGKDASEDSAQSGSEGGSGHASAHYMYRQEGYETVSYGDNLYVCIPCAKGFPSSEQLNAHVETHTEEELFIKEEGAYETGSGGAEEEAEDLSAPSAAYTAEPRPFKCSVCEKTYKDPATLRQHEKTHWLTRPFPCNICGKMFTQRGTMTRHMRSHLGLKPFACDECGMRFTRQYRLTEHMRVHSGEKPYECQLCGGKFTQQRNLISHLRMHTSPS
Sequence of UniProt O00291 (O00291 whole entry, looked up): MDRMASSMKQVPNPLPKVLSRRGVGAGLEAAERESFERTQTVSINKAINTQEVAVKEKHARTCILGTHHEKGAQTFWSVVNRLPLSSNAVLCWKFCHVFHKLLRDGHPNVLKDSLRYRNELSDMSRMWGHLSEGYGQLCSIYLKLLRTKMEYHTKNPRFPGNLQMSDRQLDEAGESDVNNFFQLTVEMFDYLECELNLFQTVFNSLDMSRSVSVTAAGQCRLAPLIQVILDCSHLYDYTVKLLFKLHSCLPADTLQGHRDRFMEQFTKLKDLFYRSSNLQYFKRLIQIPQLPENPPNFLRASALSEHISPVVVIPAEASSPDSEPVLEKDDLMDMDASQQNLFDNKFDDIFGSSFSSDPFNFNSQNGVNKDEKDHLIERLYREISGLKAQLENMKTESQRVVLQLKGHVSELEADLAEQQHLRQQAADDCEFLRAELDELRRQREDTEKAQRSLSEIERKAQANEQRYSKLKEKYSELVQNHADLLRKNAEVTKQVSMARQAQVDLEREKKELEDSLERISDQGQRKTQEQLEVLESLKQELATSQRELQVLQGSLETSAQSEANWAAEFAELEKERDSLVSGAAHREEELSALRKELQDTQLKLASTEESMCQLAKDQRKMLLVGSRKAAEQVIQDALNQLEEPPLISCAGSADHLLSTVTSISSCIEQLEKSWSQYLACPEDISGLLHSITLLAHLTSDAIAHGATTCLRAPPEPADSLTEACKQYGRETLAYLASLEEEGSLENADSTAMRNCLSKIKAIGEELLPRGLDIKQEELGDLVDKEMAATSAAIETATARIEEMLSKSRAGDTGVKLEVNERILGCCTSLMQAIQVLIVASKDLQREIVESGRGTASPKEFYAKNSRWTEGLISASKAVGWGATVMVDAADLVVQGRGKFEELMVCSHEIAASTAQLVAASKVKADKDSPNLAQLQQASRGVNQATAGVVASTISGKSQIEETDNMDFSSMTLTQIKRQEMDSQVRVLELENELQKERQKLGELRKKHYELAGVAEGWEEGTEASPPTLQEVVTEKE
Sequence of UniProt Q9NP66 (Q9NP66 whole entry, looked up): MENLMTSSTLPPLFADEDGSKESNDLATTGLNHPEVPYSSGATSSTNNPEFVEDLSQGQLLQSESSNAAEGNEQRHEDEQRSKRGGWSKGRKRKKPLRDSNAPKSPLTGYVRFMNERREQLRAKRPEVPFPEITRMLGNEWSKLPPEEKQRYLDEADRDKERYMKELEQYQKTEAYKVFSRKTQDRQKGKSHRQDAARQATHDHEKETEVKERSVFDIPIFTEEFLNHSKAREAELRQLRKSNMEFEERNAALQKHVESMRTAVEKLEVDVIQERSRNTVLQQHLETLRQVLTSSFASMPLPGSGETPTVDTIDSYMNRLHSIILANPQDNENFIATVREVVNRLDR
Sequence of UniProt P55795 (P55795 whole entry, looked up): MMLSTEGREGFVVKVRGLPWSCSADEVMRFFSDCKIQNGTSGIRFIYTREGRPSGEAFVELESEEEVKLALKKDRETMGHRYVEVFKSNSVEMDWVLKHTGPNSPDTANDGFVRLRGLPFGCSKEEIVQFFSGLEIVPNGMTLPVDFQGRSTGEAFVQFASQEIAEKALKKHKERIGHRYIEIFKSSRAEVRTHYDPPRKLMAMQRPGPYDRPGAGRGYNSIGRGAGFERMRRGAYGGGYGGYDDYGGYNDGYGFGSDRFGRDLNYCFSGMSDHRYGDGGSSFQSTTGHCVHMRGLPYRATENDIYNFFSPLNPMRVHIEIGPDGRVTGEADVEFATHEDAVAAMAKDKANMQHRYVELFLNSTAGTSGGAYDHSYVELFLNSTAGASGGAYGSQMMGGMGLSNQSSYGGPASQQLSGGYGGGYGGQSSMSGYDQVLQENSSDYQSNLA
Sequence of UniProt Q02790 (Q02790 whole entry, looked up): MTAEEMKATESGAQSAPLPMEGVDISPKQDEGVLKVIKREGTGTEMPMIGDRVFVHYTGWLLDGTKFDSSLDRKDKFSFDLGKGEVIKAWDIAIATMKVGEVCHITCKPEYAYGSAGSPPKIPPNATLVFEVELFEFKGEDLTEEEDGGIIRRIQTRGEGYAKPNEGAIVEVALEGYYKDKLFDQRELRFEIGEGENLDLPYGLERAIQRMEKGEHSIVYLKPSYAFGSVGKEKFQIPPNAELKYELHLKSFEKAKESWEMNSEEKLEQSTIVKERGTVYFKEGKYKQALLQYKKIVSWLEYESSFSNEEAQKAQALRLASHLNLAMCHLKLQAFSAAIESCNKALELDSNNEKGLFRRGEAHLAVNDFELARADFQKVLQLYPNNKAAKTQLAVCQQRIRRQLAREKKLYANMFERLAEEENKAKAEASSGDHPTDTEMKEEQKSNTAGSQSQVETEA
Sequence of UniProt Q9UJY4 (Q9UJY4 whole entry, looked up): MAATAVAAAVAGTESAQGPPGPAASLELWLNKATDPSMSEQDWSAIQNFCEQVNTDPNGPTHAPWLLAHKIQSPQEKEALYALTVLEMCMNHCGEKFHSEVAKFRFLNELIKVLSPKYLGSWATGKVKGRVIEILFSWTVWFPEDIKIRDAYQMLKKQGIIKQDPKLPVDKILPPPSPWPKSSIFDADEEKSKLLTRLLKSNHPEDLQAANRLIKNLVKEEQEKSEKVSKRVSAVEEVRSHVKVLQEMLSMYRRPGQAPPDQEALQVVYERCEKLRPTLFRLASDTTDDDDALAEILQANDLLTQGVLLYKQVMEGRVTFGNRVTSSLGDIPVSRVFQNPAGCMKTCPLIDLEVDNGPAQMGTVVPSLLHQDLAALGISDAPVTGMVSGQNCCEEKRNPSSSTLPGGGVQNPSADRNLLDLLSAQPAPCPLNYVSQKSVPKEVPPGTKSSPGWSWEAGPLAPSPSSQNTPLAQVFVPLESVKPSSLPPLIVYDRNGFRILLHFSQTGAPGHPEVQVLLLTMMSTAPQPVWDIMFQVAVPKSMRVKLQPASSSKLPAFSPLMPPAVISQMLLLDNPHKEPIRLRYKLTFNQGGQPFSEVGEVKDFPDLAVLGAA
Sequence of UniProt P23434 (P23434 whole entry, looked up): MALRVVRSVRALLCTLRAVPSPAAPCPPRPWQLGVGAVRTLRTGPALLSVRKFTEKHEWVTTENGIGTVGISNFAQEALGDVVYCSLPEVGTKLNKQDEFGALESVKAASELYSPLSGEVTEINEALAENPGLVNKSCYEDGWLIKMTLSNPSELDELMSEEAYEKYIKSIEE
Sequence of UniProt P69905 (P69905 whole entry, looked up): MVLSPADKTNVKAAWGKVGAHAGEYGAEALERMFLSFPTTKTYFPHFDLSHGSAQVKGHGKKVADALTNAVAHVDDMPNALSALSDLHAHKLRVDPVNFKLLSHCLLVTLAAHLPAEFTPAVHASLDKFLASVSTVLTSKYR
Sequence of UniProt P0C0S5 (P0C0S5 whole entry, looked up): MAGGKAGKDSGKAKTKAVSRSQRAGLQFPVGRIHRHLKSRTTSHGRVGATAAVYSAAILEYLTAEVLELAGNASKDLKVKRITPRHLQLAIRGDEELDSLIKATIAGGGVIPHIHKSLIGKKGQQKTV
Sequence of UniProt Q53FT3 (Q53FT3 whole entry, looked up): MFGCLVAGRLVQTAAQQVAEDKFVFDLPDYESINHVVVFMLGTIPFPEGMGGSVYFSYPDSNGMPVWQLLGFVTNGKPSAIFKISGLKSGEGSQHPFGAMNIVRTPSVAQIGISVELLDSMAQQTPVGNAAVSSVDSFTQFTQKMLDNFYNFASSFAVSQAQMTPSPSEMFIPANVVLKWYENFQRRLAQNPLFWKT

Target	log2 fold change [1]	log2 fold change [2]	log2 fold change [3]	log2 fold change [4]	log2 fold change [5]	log2 fold change [6]	log2 fold change [7]	log2 fold change [8]	log2 fold change [9]	log2 fold change [10]
FKBP4 (UniProt Q02790)	-0.048	-0.022	-0.092	-0.009	0.032	-0.055	0.016	0.05	0.026	-0.036
HIC2 (UniProt Q96JB3)	-0.152	-0.236	0.033	-0.034	-0.011	-0.008	0.142	-0.019	0.045	0.089
GALK1 isoform 2 (UniProt P51570)	0.117	-0.096	-0.035	-0.011	-0.049	-0.032	-0.014	0.055	0.007	-0.006
HBA1 (UniProt P69905)	-0.017	0.036	-0.02	0.035	-0.01	-0.014	-0.036	0.011	-0.043	-0.034
GCSH (UniProt P23434)	-0.024	0.057	0.009	-0.017	0.021	-0.01	-0.012	-0.004	-0.028	-0.008
HIKESHI (UniProt Q53FT3)	0.03	0.043	-0.068	-0.01	0.046	-0.038	0.029	-0.003	0.024	0.028
GNB2 (UniProt P62879)	-0.033	0.019	0.001	0.015	-0.002	-0.028	-0.004	0.039	0.005	-0.065
GTF2B (UniProt Q00403)	-0.155	-0.103	-0.22	0.135	-0.013	-0.144	-0.017	0.026	0.023	-0.01
GYS1 (UniProt P13807)	-0.255	-0.286	0.1	0.035	0.107	0.057	0.077	0.193	0.176	-0.047
HHEX (UniProt Q03014)	0.095	-0.068	-0.146	0.126	0.035	-0.173	0.04	-0.011	-0.061	0.651
HIP1 (UniProt O00291)	0.078	-0.079	-0.102	0.038	0.008	-0.001	0.065	-0.024	-0.048	-0.001
HDAC6 (UniProt Q9UBN7)	-0.067	-0.013	-0.009	1.01 (active)	-0.037	-0.028	-0.028	0.09	-0.135	-0.014
HMGN2 (UniProt P05204)	-0.138	0.156	0.069	-0.05	0.026	0.046	0.13	0.075	-0.091	0.013
GSK3A (UniProt P49840)	-0.007	0.337 (active)	0.257	-0.007	-0.009	0.18	0.22	-0.041	0.005	-0.051
GGA2 (UniProt Q9UJY4)	-0.054	0.053	-0.034	-0.088	-0.025	0.025	-0.064	-0.054	0.068	0.122
HMGB3 (UniProt O15347)	0.05	0.031	-0.022	0	-0.076	0.089	0.008	-0.073	-0.063	0.021
H2AZ1 (UniProt P0C0S5)	-0.082	0.067	0.093	-0.017	-0.102	0.259	0.396	-0.014	0.107	0.105
GAK (UniProt O14976)	1.06	-0.066	1.14	0.011	1.11	0.658	0.237	0.402	-0.17	-0.266
HPCAL1 (UniProt P37235)	0.011	0.017	-0.004	-0.085	0.048	-0.008	0.013	-0.107	-0.014	-0.025
GLS (UniProt O94925)	0.039	-0.023	-0.147	0.021	-0.031	-0.167	0.002	-0.092	0.017	-0.093
GSK3B isoform 2 (UniProt P49841)	0.012	0.2	0.052	-0.007	0.001	-0.015	0.059	-0.019	-0.003	0.03
HAX1 (UniProt O00165)	-0.067	-0.106	-0.015	0.015	-0.14	-0.008	0.082	0.051	0.045	-0.013
GCDH (UniProt Q92947)	0.035	0.07	0	0.004	-0.054	-0.012	0.045	0.009	-0.047	0.008
FOXK1 (UniProt P85037)	0.214	-1.37 (active)	-1.01 (active)	-0.112	0.2	-0.941	-0.759	0.615	0.054	-0.111
HNRNPH2 (UniProt P55795)	-0.065	-0.081	-0.106	0.101	-0.079	-0.173	0.002	-0.001	0.02	-0.068
GAPVD1 isoform 6 (UniProt Q14C86)	-0.04	-0.158	-0.063	-0.009	-0.007	-0.07	0.103	0.032	0.125	-0.043
HMG20A (UniProt Q9NP66)	0.038	-0.106	-0.075	0.018	0.005	0.029	-0.323	-0.015	-0.109	-0.009
